Sampled rows, rich in hits. Any-hit rate of the full collection: about 3%.
Tau fibril ThT: inhibitors of human tau fibril formation, thioflavin T binding. recombinant tau K18 P301L, heparin-induced fibrillization, ThT fluorescence. Potency, µM (series often up to 57.4 µM), most hits filed as inhibitors. 270,000 tested, 2.1% active. AID 1460; note: nearly all actives have a fitted effect of over 55% in size
Target sequence (P10636 561-689 P618L limits assumed): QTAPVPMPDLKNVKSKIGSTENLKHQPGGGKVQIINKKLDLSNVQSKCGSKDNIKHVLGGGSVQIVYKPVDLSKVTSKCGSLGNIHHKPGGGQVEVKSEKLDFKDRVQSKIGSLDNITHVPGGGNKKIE
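Using a mix of unlabeled (15 uM) and Alexa 594-labeled (0.24 uM) tau K18 P301L, heparin-triggered fibrillization over 6 hr at 37 C was scored by ThT fluorescence.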
Tau fibril FP: inhibitors of human tau fibril formation | P10636 | Potency, µM (doses to about 57.7 µM), hits mostly inhibitors | K18 P301L tau heparin fibrillization, Alexa594 FP, 6 h | 280,000 tested, 0.39% active; note: nearly all actives have a fitted effect of over 55% in size
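Human tau K18 […] P301L fragment, 15 uM unlabeled plus 0.24 uM Alexa 594-labeled tau (final), with compound and 20 uM heparin in 100 mM sodium acetate pH 7; 6 hr at 37 C, then Alexa 594 FP read.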
Coupling enz: coupling enzyme interference in Giardia aldolase counter-screen | coupling enzyme system counterscreen, AmpLite Red fluorescence | AID 2472 | 290,000 tested, 0.67% active | activity change, negative = inhibition, % at 58.2 µM, hits read low; in the data active = activity change below about -30%
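Coupling enzymes only (glyceraldehyde-3-phosphate) + compound, at 57.5 uM final, 10 min RT; add substrate/coupling/AmpLite Red mix, 20 min RT; fluorescence ex 525/em 598 nm. Actives flag coupling-system interference.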
JMJD2E inh: JMJD2E (human) inhibition. JMJD2E catalytic domain, FDH-coupled NADH fluorescence (FDH is formaldehyde dehydrogenase). 230,000 tested, 1.6% active. Potency, µM (top dose mostly 57.1 µM), hits mostly inhibitors. B2RXH2. AID 2147; active = well fitted inhibition curve with a large enough effect, not every such curve was filed as active; inconclusive = small, poorly fitted or top-dose-only effect, or another doubt; inactive = no such curve, though single readings can be large or run the other way; note: nearly all actives have a fitted effect of over 50% in size
Target sequence (B2RXH2 1-337 limits assumed): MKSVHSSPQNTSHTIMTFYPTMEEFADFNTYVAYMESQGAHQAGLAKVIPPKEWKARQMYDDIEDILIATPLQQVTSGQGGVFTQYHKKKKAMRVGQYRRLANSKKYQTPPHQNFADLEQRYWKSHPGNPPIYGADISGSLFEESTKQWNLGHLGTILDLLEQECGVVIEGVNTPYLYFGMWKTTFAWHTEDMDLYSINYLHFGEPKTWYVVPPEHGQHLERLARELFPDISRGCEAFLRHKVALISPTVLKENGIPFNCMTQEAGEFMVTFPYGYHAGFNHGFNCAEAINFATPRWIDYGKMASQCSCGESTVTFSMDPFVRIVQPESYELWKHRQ
Tau fluor counter: counter-screen for tau fibril formation inhibitors; tau K18 P301L Alexa594 fluorescence, heparin fibrillization; Potency, µM (titrated, usually from 57.7 µM); 280,000 tested, 0.93% active; note: nearly all actives have a fitted effect of over 55% in size
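Human tau K18 P301L (15 uM unlabeled, 0.24 uM Alexa 594-labeled) in 100 mM sodium acetate pH 7 with 20 uM heparin, 6 hr at 37 C. ThT 30 uM added, 1 hr ambient; Alexa 594 FP and total fluorescence read at 555/632 nm.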
Of the large screens only hits and unclear results are named; the others gave an inactive call; ! = a repeat was not active; [ ] = dose if it differs, or a comment. Unless noted, calls come from the whole dose curve; as a rule, active = well fitted curve in the direction sought with a large enough effect; inconclusive = small, poorly fitted or top-dose-only effect, or another doubt; inactive = no such curve, though single readings can be large; an effect the other way counts as inactive or inconclusive.

CC(C)c1cnc2c(c1SCC(=O)NCc1ccccc1)c(=O)n(C)c(=O)n2C	none (no result: Coupling enz, JMJD2E inh)
Cc1ccc(S(=O)(=O)N2CCN(Cc3noc(CCC(=O)N4CCCCC4)n3)CC2)c(C)c1	none (no result: Coupling enz, JMJD2E inh)
Cc1cc(C)c(S(=O)(=O)/N=C2/C=C(SCC(=O)O)C(=O)c3ccccc32)cc1C	Tau fibril ThT 7.1µM, Tau fibril FP 10µM, Coupling enz -46, JMJD2E inh inconclusive, Tau fluor counter inconclusive
O=c1c(-c2ccccc2)coc2cc(O)cc(O)c12	Tau fibril FP inconclusive, Coupling enz -35, Tau fluor counter inconclusive
CCOc1ccccc1NC(=O)Nc1ccc2nc(N3CCN(C)CC3)cc(C)c2c1	Tau fibril ThT 14µM, Tau fluor counter 10µM[quencher] (no result: Coupling enz, JMJD2E inh)
COc1cccc(/C=N/NC(=O)CNC(=O)c2ccc3c(c2)OCCO3)c1O	Tau fibril ThT inconclusive
CCOc1cc(CNc2ccc3cn[nH]c3c2)ccc1OC	Tau fibril ThT inconclusive, Coupling enz -55, JMJD2E inh inconclusive, Tau fluor counter inconclusive
O=C(Cn1cnc([N+](=O)[O-])c1)Nc1cc(Oc2ccc(Cl)cc2Cl)cc([N+](=O)[O-])c1	Tau fibril ThT inconclusive, Tau fibril FP inconclusive, Tau fluor counter 4.5µM[quencher]
NC[C@@H]1O[C@H](c2ccccc2)Cc2c1ccc(O)c2O	Tau fibril ThT inconclusive, JMJD2E inh 16µM
O=C(Cn1c(=O)n(Cc2ccco2)c(=O)c2ccc(C(=O)NC3CCCC3)cc21)Nc1ccc(F)cc1	Tau fibril ThT inconclusive, Tau fibril FP 16µM, Tau fluor counter inconclusive (no result: Coupling enz, JMJD2E inh)
Cc1cccc(NC(=O)Cn2c(=O)n(CCc3c[nH]c4ccccc34)c(=O)c3cccnc32)c1	Tau fluor counter 11µM[quencher]
CCOC(=O)/C(=C\c1cccc(O)c1)c1nc2sc(C)c(C)c2c(=O)[nH]1	Tau fibril ThT 20µM, Tau fibril FP inconclusive
Fc1cccc(NC(=S)NNc2ccccc2)c1	none (no result: Tau fibril ThT, Tau fibril FP, JMJD2E inh, Tau fluor counter)
COc1ccc2c(c1)c(=O)c(S(=O)(=O)c1ccc(F)cc1)cn2Cc1ccccc1Cl	none (no result: Coupling enz, JMJD2E inh)
O=C(O)c1cccc(NS(=O)(=O)c2ccc3nnn(O)c3c2)c1	none
CC(C)(C)c1ccc(C(=O)Nc2ccc(C=C(C#N)C#N)cc2)cc1	Tau fibril ThT inconclusive, Tau fibril FP inconclusive, JMJD2E inh 11.2µM
Fc1ccccc1-c1ccc(/C=N/Nc2nc3ccccc3[nH]2)o1	Tau fibril ThT 6.3µM, JMJD2E inh inconclusive, Tau fluor counter 14µM[quencher]
COc1ccc(-n2c(CC3C(=O)N(C)c4ccc(C)cc43)nc3ccccc3c2=O)cc1 (configuration not stated)	none (no result: Coupling enz, JMJD2E inh)
COc1ccc(C2C3C=CCC(c4cccc(-c5ccc(N(C)C)cc5)c4)C3C(=O)N2Cc2ccccc2)cc1Cl (configuration not stated)	none (no result: Tau fibril ThT, Tau fibril FP, JMJD2E inh, Tau fluor counter)
CCCOP(=O)(c1ccc(N(C)C)cc1)C(O)c1ccncc1 (configuration not stated)	JMJD2E inh 17.8µM
Cc1cccc(-n2c(C)cc(C=C3C(=O)c4ccccc4C3=O)c2C)c1	Tau fibril ThT inconclusive
N#CC(C#N)=C1C(=O)N(CCN2CCCCC2)c2ccccc21	Tau fibril FP inconclusive (no result: Tau fibril ThT)
CC(=O)Nc1ccn(C2OC(C(COC(C)=O)NC(=O)C(C)NC(=O)OC(C)(C)C)C(OC(C)=O)C2OC(C)=O)c(=O)n1 (configuration not stated)	none (no result: Tau fibril ThT, Tau fibril FP, JMJD2E inh, Tau fluor counter)
Cc1ccc(S(=O)(=O)CC(=O)Nc2sc3c(c2C#N)CCCC3)cc1	none (no result: Coupling enz, JMJD2E inh)
Cc1ccc2c(CC(=O)Nc3cccc(C(F)(F)F)c3)coc2c1	Tau fibril FP 25.1µM, Tau fluor counter inconclusive (no result: Coupling enz, JMJD2E inh)
Cc1ccc(/C=C/C(=O)c2ccc(N3CCOCC3)cc2)s1	Tau fibril ThT 7.1µM, Tau fluor counter inconclusive
CC[C@H](C)[C@H](NC(=O)[C@H](CCC(=O)O)NC(=O)[C@H](CO)NC(=O)[C@@H](NC(=O)[C@H](C)N)C(C)C)C(=O)N[C@@H](CCC(N)=O)C(=O)N[C@@H](CC(C)C)C(=O)N[C@@H](CCSC)C(=O)N[C@@H](Cc1cnc[nH]1)C(=O)N[C@@H](CC(N)=O)C(=O)N[C@@H](CC(C)C)C(=O)NCC(=O)N[C@@H](CCCCN)C(=O)N[C@@H](Cc1cnc[nH]1)C(=O)N[C@@H](CC(C)C)C(=O)N[C@@H](C)C(=O)N[C@@H](CO)C(=O)N[C@H](C(=O)N[C@@H](CCC(=O)O)C(=O)N[C@@H](CCCNC(=N)N)C(=O)N[C@@H](CCSC)C(=O)N[C@@H](CCC(N)=O)C(=O)N[C@@H](Cc1c[nH]c2ccccc12)C(=O)N[C@@H](CC(C)C)C(=O)N[C@@H](CCCNC(=N)N)C(=O)N[C@@H](CCCCN)C(=O)N[C@@H](CCCCN)C(=O)N[C@@H](CC(C)C)C(=O)N[C@@H](CCC(N)=O)C(=O)N[C@@H](CC(=O)O)C(=O)N[C@H](C(=O)N[C@@H](Cc1cnc[nH]1)C(=O)N[C@@H](CC(N)=O)C(=O)N[C@@H](Cc1ccccc1)C(=O)O)C(C)C)C(C)C	none (no result: Tau fibril ThT, Tau fibril FP, JMJD2E inh, Tau fluor counter)
COC(=O)C(C(C)=O)C1c2ccccc2C=C(C)N1C(=O)OC (configuration not stated)	none
CC1=C(C#N)C(=O)NC(=O)/C1=C\c1ccc(-c2ccc(C)cc2[N+](=O)[O-])o1	Tau fibril ThT 16µM, Tau fibril FP inconclusive, JMJD2E inh inconclusive, Tau fluor counter inconclusive
CCc1cccc(C)c1NC(=O)COCc1cc(-c2ccc3c(c2)OCO3)on1	Tau fibril ThT inconclusive (no result: Coupling enz, JMJD2E inh)
COc1ccc(CCN2CCC(CNC(=O)c3cnn(-c4ccc(C)cc4)c3C3CCN(C(=O)OC(C)(C)C)CC3)CC2)cc1	none (no result: Coupling enz, JMJD2E inh)
N[C@@H](CCCCNC(=O)CCCC[C@@H]1SC[C@H]2NC(=O)N[C@H]12)C(=O)O	none (no result: Tau fibril ThT, Tau fibril FP, JMJD2E inh, Tau fluor counter)
O=C(/C=C/c1c[nH]c2ccccc12)c1ccccc1	Tau fibril FP inconclusive
Cc1ccccc1NC(=O)Cn1c(=O)n(CCC(=O)NCc2ccc3c(c2)OCO3)c(=O)c2sccc21	Tau fibril FP inconclusive (no result: Coupling enz, JMJD2E inh)
CCCCNc1cc(C(=O)O)cc(S(N)(=O)=O)c1Oc1ccccc1	JMJD2E inh 25µM
O=C(N/N=C(\CC(=O)c1cccs1)C(F)(F)F)c1ccncc1	Tau fibril ThT 14µM, JMJD2E inh inconclusive, Tau fluor counter inconclusive
CCCCc1nc2c(c3c1C[C@H](C)OC3)CN(C(=O)Nc1cccc(C#N)c1)CC2	none
CC(C)CC(CSc1ccc(Br)cc1)N1CCN(CCc2ccccc2)CCC1=O (configuration not stated)	none (no result: Tau fibril ThT, Tau fibril FP, JMJD2E inh, Tau fluor counter)
O=C(NN1C(=O)/C(=C/c2ccc(O)c([N+](=O)[O-])c2)SC1=S)c1ccccc1Cl	Tau fibril ThT 4µM, Tau fluor counter inconclusive
CCN(CC)S(=O)(=O)c1ccc(N2CCOCC2)c(NC(=O)c2cc(-c3ccccn3)nc3ccccc23)c1	JMJD2E inh 13µM
COc1cc(NC(=O)CCn2c(-c3ccccc3)cc(C(C)=O)c2C)cc(OC)c1	none (no result: Coupling enz, JMJD2E inh)
COc1ccc(-c2ccc3ccccc3n2)cc1	JMJD2E inh inconclusive
O=C(Nc1cc(C(=O)Nc2ccc(S(=O)(=O)O)cc2S(=O)(=O)O)cc(C(=O)Nc2ccc(S(=O)(=O)O)cc2S(=O)(=O)O)c1)Nc1cc(C(=O)Nc2ccc(S(=O)(=O)O)cc2S(=O)(=O)O)cc(C(=O)Nc2ccc(S(=O)(=O)O)cc2S(=O)(=O)O)c1	Tau fibril ThT inconclusive, Tau fibril FP 14.1µM, JMJD2E inh inconclusive
CCOC(=O)c1c(C)[nH]c(CCC(=O)NCc2cccc(C)c2)c1C	none (no result: Coupling enz, JMJD2E inh)
O=c1c2c3c(sc2nc(NCCOCCO)n1Cc1ccco1)CCCCC3	none (no result: Tau fibril ThT)
COc1cc(/C=N/N2C(=O)CSC2=S)ccc1O	Tau fibril ThT 14µM
COc1ccc2c(c1)OC/C(=C\c1ccc(OC)c(O)c1)C2=O	Tau fibril ThT 4.5µM, JMJD2E inh 20µM, Tau fluor counter inconclusive
Cc1ccc(C)c2[nH]c(=O)c(CN(CCN3CCOCC3)Cc3nnnn3CC3CCCO3)cc12 (configuration not stated)	JMJD2E inh inconclusive

Assay outcomes from PubChem.
